Screens (PubChem)
sEH act – soluble epoxide hydrolase (human) activation; P34913; purified human sEH enzymatic activity, activator screen; activation, % at 2 µM; actives 0.04% (n = 91,000); in the data active means activation above about 37%
Target sequence (P34913 whole entry, looked up): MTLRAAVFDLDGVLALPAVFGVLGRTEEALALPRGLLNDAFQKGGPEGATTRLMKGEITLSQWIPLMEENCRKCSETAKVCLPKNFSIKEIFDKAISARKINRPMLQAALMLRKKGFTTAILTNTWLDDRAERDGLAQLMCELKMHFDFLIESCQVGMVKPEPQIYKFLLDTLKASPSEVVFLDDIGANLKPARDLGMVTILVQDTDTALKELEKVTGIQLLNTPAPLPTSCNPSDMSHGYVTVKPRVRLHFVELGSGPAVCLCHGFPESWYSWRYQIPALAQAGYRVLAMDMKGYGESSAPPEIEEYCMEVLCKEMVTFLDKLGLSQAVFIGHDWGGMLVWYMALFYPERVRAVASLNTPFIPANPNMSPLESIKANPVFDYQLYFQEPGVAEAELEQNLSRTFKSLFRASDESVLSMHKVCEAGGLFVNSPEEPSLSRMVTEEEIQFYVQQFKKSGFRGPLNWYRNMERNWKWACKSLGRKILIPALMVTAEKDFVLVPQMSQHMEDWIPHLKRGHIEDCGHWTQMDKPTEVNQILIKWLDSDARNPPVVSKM
sEH inh – soluble epoxide hydrolase (human) inhibition; recombinant human sEH enzymatic activity assay; P34913; actives 0.34% (n = 91,000); AID 707; inhibition, % at 2 µM; in the data active means inhibition above about 80%
CYP2C9 activ – increases human cytochrome P450 2C9 activity; actives 1.4% (n = 96,000); activation factor at 5 µM; recombinant CYP2C9, luciferin-H conversion, luminescence; hits give high values; factor 1 = untreated enzyme, 0 = blocked;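 active means activation factor of 2 or more for CYP2C9 at a 5 µM dose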;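 further: 0 = sulfaphenazole-blocked wells and 1 = vehicle-only wells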
CYP2C19 inh – inhibitors of human CYP2C19 | P33261 | CYP2C19 Supersomes, luciferin-H EGE luminescence, 30 min | inhibition, % at 5 µM | actives 21% (n = 96,000);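 active means CYP2C19 inhibition above a set limit at 5 µM in the primary screen, cut at about 50% in these data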;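 further: plate controls were negative control wells for no effect and 2.5 mM tranylcypromine positive control for full effect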
CYP2C9 inh – blocks human cytochrome P450 2C9 | P11712 | CYP2C9 Supersomes, luciferin-H conversion, luminescence | inhibition, % at 5 µM | actives 20% (n = 96,000);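 active means blocking of liver enzyme CYP2C9 beyond about 50% at 5 µM, limit read from the data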
CYP2C19 act – increases human CYP2C19 enzyme activity. P33261. recombinant CYP2C19, luciferin-H EGE luminescence; hits give high values; 0 = fully inhibited enzyme, 1 = untreated enzyme. activation factor at 5 µM. 96,000 tested, under 10 active. AID 1025;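 active means activation factor of at least 2 at 5 µM in the primary screen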;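 further: 0 = wells with 2.5 mM tranylcypromine and 1 = vehicle-only wells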
* = called active by the depositor; x = not tested or not shown. Hits are enriched below; roughly 27% of the tested compounds scored in any of these assays.

SMILES	sEH act	sEH inh	CYP2C9 activ	CYP2C19 inh	CYP2C9 inh	CYP2C19 act
O=S(=O)(c1ccc(Cl)c(C(F)(F)F)c1)N1CCN(CC(O)COCC2CCCO2)CC1 (stereo unspecified)	x	x	2*	35.5	-99.6	0.6
CC1CCCCC1NC(=S)Nc1ccc(SC(F)F)cc1 (stereo unspecified)	-37.6	36.5	2.3*	61.0*	-125.3	0.4
COC(=O)CNS(=O)(=O)c1ccc(C)cc1	11.3	-13.2	1.1	4.7	-7.4	1
Brc1ccccc1Cn1c(-c2cncs2)nc2ccccc21	3.9	-5.5	0.6	48.8	38.6	0.5
CSCCC(NS(=O)(=O)c1ccc(Cl)cc1)C(=O)OCC(=O)N1CCOCC1 (stereo unspecified)	-4.5	2.9	x	x	x	x
Cc1ccc(C(C)C)c(OCCCN2C(=O)NC(C)(C)C2=O)c1	-0.3	3.5	0.5	89.9*	54.1*	0.1
O=C1CC(=O)N(CCc2ccccc2)C(=O)N1CCc1ccccc1	-9.1	11.3	0.4	3.2	58.1*	1
CCOC(=O)c1cn(-c2ccccc2)nc1-c1ccncc1	-2.0	0.1	0.2	91.4*	81.6*	0.1
COc1ccc(C(=O)c2sc(Nc3cccc(OC)c3)c(C(=O)Nc3cccc(C)c3C)c2N)cc1	-0.4	1.1	0.5	39.8	52.0*	0.6
Cn1c(Cc2cccc3ccccc23)nnc1SCC(=O)N1CCN(c2ccccc2)CC1	0.8	2.1	1.7	12.0	-68.2	0.9
O=C(CCCCn1c(=O)c2ccccc2n(CC(=O)NC2CCCC2)c1=O)NC1CCCC1	-4.5	4.9	0.4	18.1	62.4*	0.8
Cc1nc(SCC(=O)c2ccc(Cl)cc2)c([N+](=O)[O-])[nH]1	10.4	-9.1	0.5	53.4*	47.8	0.5
O=C(CSc1nc2ccc(Cl)cc2o1)NCc1ccc2c(c1)OCO2	-13.0	15.0	0.4	23.0	61.3*	0.8
COc1ccc(C2=Nn3c(nnc3-c3ccncc3)SC2)cc1OC	7.0	-9.2	0.4	26.1	60.6*	0.7
CN1CCN(c2oc(-c3ccco3)nc2S(=O)(=O)c2ccccc2)CC1	x	x	0.7	4.3	28.8	1
CCCc1nnc(NC(=O)CCC(=O)O)s1	1.7	-1.1	1.1	-8.4	-8.7	1.1
COc1ccc(S(=O)(=O)Nc2nc3ccccc3s2)cc1OC	11.2	-14.4	0.4	25.2	62.1*	0.7
O=C(CSc1nnnn1-c1ccccc1)N1CCCc2ccccc21	-3.5	-2.1	0.4	79.7*	57.9*	0.2
CCN(CCCNC(=O)CCNC(=O)Cn1ccc2ccccc2c1=O)c1ccccc1	-8.9	8.8	0.2	67.5*	77.0*	0.3
Cc1nc2ccccc2n1/N=C/c1cccnc1	-9.7	10.1	0.9	3.0	14.2	1
CCN(CCNC(=O)c1cccc(N2CCCC2=O)c1)c1ccccc1	-34.0	34.9	1.1	89.1*	-10.2	0.1
Cc1c(C(=O)N2CCCCC2)sc(NC(=O)C(C)C)c1C#N	-0.2	0.1	0.3	62.3*	67.8*	0.4
CC(=O)NC1C(c2nc3ccccc3s2)=C(c2ccccc2)C(=O)N1c1ccc(C)cc1 (stereo unspecified)	14.9	-15.0	0.7	42.0	27.6	0.6
CC(C)n1c(SC2CCOC2=O)nc2ccccc21 (stereo unspecified)	-1.9	1.5	1.9	5.6	-89.4	0.9
O=C(Nc1cccc2cccnc12)c1ccc2c(c1)OCCO2	12.0	-11.7	2*	37.8	-102.4	0.6
SMILES	sEH act	sEH inh	CYP2C9 activ	CYP2C19 inh	CYP2C9 inh	CYP2C19 act
Cc1ccc2c(c1C)NC(C)CC2C (stereo unspecified)	-5.5	6.7	1.2	-14.1	-19.0	1.1
Cc1ccc(CNC2=NCCCCC2)n1C	3.0	-3.5	1	-0.4	2.2	1
Cc1cc(C)c2c(n1)nn1c(C3CC3)cc(C(F)(F)F)nc21	0.4	-0.4	x	x	x	x
c1ccc(Cn2c(CNc3nc4ccccc4n3CCN3CCOCC3)nc3ccccc32)cc1	-7.2	6.0	0.1	89.6*	91.3*	0.1
O=C1c2sc3nc4ccccc4n3c2C(=O)N1c1ccccc1Cl	-5.3	6.3	0.4	-10.5	59.7*	1.1
CC1(C)Cc2c(c(N3CCOCC3)nc3sc4c(=O)[nH]cnc4c23)CS1	-1.2	4.4	0.8	-9.3	24.2	1.1
